High-throughput results from PubChem.
PostGolgi yeast = growth inhibition of a yeast mutant, post-Golgi transport screen; hit rate 0.9% among 98,000; post-Golgi transport phenotypic cell assay; inhibition, % at 10 µM;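 note: yeast cells grown in 1536-well plates; yeast grown about 18 h at 30C before absorbance read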
CYP2C19 act = increases human CYP2C19 enzyme activity; AID 1025; recombinant CYP2C19, luciferin-H EGE luminescence; stronger effect = higher value; 0 = fully inhibited enzyme, 1 = untreated enzyme; activation factor at 5 µM; P33261; 96,000 tested, under 10 active;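 active = activation factor of at least 2 at 5 µM in the primary screen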
CYP2C19 inh = human CYP2C19 inhibition. P33261. AID 778. inhibition, % at 5 µM. CYP2C19 Supersomes, luciferin-H EGE luminescence, 30 min. hit rate 21% among 96,000;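 active = CYP2C19 inhibition above a set limit at 5 µM in the primary screen, cut at about 50% in these data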
CYP2C9 act = activators of human CYP2C9 | P11712 | activation factor at 5 µM | recombinant CYP2C9, luciferin-H conversion, luminescence; stronger effect = higher value; factor 1 = untreated enzyme, 0 = blocked | hit rate 1.4% among 96,000 | AID 1024;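 active = activation factor of 2 or more for CYP2C9 at a 5 µM dose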
Target sequence (P11712 whole entry, looked up): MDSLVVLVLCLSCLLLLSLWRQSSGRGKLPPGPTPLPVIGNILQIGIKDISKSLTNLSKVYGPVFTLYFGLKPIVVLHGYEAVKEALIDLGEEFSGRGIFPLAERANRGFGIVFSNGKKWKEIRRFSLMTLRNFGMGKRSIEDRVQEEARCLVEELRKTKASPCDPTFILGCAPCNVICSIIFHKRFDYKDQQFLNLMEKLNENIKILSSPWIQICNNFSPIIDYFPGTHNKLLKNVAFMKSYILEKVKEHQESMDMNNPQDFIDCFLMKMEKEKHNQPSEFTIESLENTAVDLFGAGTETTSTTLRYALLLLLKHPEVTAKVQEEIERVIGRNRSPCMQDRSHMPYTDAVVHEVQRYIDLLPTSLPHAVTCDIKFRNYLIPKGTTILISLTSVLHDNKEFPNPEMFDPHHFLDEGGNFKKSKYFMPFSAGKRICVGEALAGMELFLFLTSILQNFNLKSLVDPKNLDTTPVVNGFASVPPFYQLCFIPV
PostGolgi ctrl = growth of the yeast control strain, post-Golgi counter-screen | inhibition, % at 10 µM | AID 738 | hit rate 5% among 98,000 | efflux-deficient yeast background strain, growth absorbance A615, 16 h
CYP2C9 inh = blocks human cytochrome P450 2C9; CYP2C9 Supersomes, luciferin-H conversion, luminescence; inhibition, % at 5 µM; hit rate 20% among 96,000; AID 777;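 active = blocking of liver enzyme CYP2C9 beyond about 50% at 5 µM, limit read from the data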
Each line names hits and unclear results; the compound was inactive in the other large screens. A selection: hits, their analogues and other compounds. The true share with any hit is near 32%. Cut-off read from the data, not from the text of the source, unless noted: active = inhibition above about 30%; inactive = the rest.

O=C(Nn1c(=O)[nH]c2ccsc2c1=O)c1ccccc1	none
COc1ccc(N2CCN(C(=O)C(C)(C)Oc3ccc(Cl)cc3)CC2)cc1	CYP2C19 inh 74, CYP2C9 inh 90
O=C(CSc1nnc(C2CC2)n1Cc1ccccc1)c1cc2ccccc2o1	CYP2C19 inh 93, CYP2C9 inh 88
CCOc1c(Br)ccc2c1sc1nc[nH]c(=O)c12	CYP2C19 inh 98
Cc1occc1-c1nnc(SCC(=O)Nc2nccs2)n1Cc1ccco1	CYP2C19 inh 72.1, PostGolgi ctrl 35.5, CYP2C9 inh 54.6
CCC(C)c1ccccc1NC(=S)Nc1cccnc1 (centres undefined)	none
Nn1c(Cc2ccccc2F)nnc1SCn1nnc2ccccc2c1=O	CYP2C19 inh 64.0
CC(=O)N1CCCc2cc(S(=O)(=O)NC(C(=O)NCc3ccc(C)cc3)C(C)C)ccc21 (centres undefined)	none
COCCN(C(=O)Cc1cccs1)C(C(=O)NCc1ccc(OC)cc1)c1ccccc1 (centres undefined)	none
COc1ccc(N(C(=O)C(C)C)S(=O)(=O)c2ccc(Cl)cc2)cc1	CYP2C19 inh 96.6, CYP2C9 inh 88.2
COCCCN1C(=O)c2[nH]nc(-c3ccccc3O)c2C1c1cccc(Cl)c1 (centres undefined)	none
CCOC(=O)CSC1=NC(=O)CS1	none
CN(CC(=O)OCC(=O)Nc1ccccc1)S(=O)(=O)c1ccc(Cl)cc1	none
O=C(COC(=O)Cc1ccc(S(=O)(=O)N2CCOCC2)s1)NCc1ccc(Cl)cc1	CYP2C19 inh 73.3, CYP2C9 inh 86.2
COc1ccc(N(CC(=O)NCc2ccccc2OC)S(=O)(=O)c2c(C)nn(C)c2C)cc1	CYP2C19 inh 66.1, CYP2C9 inh 93.5
O=C(CSc1nc2[nH]ncc2c(=O)n1-c1ccccc1Br)NCc1ccco1	none
COc1cc2c(C)nc(C)c(C#N)c2cc1OC	none
O=C(Nc1ccccc1[N+](=O)[O-])C1=C(O)CCn2c1nc1ccccc12	none
O=S1(=O)N=C(Nc2ccc(S(=O)(=O)N3CCCCC3)cc2)c2ccccc21	none
COC(=O)CN(c1ccccc1)S(=O)(=O)c1ccccc1	none (no result: PostGolgi yeast, PostGolgi ctrl)
O=C1c2ccccc2C(=O)N1CCOCCN1C(=O)c2ccccc2C1=O	none
Cc1ccc2nc(NC(=O)CSCC(=O)OCC(=O)c3ccc(Br)cc3)sc2c1	none
Cc1cccc(CN(CC(=O)N/N=C/c2cccs2)S(=O)(=O)c2ccc(Cl)cc2)c1	CYP2C19 inh 74, CYP2C9 inh 70
CC(=O)NCC1=C(NC(C)=O)C2CC1C(C)(C)C2C (centres undefined)	none
COc1ccc(C2C(C(=O)Nc3ccc4c(c3)OCCO4)c3ccccc3C(=O)N2C)cc1 (centres undefined)	PostGolgi ctrl 31
O=C(C1CCC(=O)N1Cc1ccccc1Cl)N1CCN(c2ccc(F)cc2)CC1 (centres undefined)	none
Cc1sc2nc(SCC(=O)NCc3ccco3)n(Cc3ccccc3)c(=O)c2c1C	CYP2C9 inh 59
Cc1cc(=O)n2nc(-c3ccc(C(F)(F)F)cc3)sc2n1	none
COC(=O)C1=C(C)N=C2SC(C)C(=O)N2C1c1ccc(C(=O)OC)cc1 (centres undefined)	CYP2C19 inh 78, PostGolgi ctrl 36
CCOC(=O)c1cccc(NS(=O)(=O)c2ccc(NC(C)=O)cc2)c1	CYP2C19 inh 99.8, CYP2C9 inh 98.4
CN(Cc1ccccc1)C(=O)COC(=O)c1cc(-c2ccc(Cl)s2)nc2ccccc12	CYP2C19 inh 56, CYP2C9 inh 88
CCOc1ccccc1C(=O)NC(CO)C(=O)O (centres undefined)	none
Cc1cccc2cc(CN(Cc3ccc(F)cc3)Cc3nnnn3C3CCCC3)c(=O)[nH]c12	none
CCCCSc1nnc(-c2cc3c(C(F)(F)F)nn(C)c3s2)n1C	CYP2C9 act 2
COc1cc(C)ccc1OCCCCN1CC(C)OC(C)C1 (centres undefined)	PostGolgi yeast 60, PostGolgi ctrl 33
CC(=O)Nc1ccc(S(=O)(=O)N2CCCN(S(=O)(=O)c3ccc(NC(C)=O)cc3)CC2)cc1	CYP2C9 inh 61.2
N/C(=N\OC(=O)Cc1cccc2ccccc12)c1ccccn1	none
O=C(O)COc1cccc2ccccc12	none
Cc1ccc(F)c(NC(=O)C2CCCCC2C(=O)O)c1 (centres undefined)	none
CCC(=O)Nc1cc(-c2nnc(OC)c3ccccc23)ccc1N1CCOCC1	none
Cc1occc1C(=O)n1nnc2ccccc21	PostGolgi ctrl 31.9
CCCNC(=O)c1ccc(-c2nc3ccccc3s2)s1	none
O=C(Nc1ccc(F)c(F)c1)c1ccc2c(c1)OCO2	CYP2C19 inh 94
Cc1ccccc1-c1nc2cc(N)ccc2o1	none
CS(=O)(=O)N(CC(=O)Nc1cccc(Cl)c1)c1ccccc1Cl	CYP2C19 inh 97, CYP2C9 inh 90
O=C(CNC(=O)c1ccccc1)NCC1COc2ccccc2O1 (centres undefined)	none
O=C(C1CC(c2ccc(F)cc2)=NO1)N1CCN(Cc2ccccc2)CC1 (centres undefined)	none
CCC(=O)N1CCc2cc(Br)cc(S(=O)(=O)N3CCCCCC3)c21	PostGolgi ctrl 36 (no result: CYP2C19 act, CYP2C19 inh, CYP2C9 act, CYP2C9 inh)
CNC(=O)c1ccc(-c2sc3nc(N4CCOCC4)c4c(c3c2N)CC(C)(C)OC4)o1	CYP2C9 inh 52
O=C(Nc1ccc2nn(-c3ccccc3)nc2c1)c1cccs1	none
COc1cccc(/C(O)=C2/C(=O)C(=O)N(c3cc(C)on3)C2c2cccs2)c1 (centres undefined)	none
O=C1c2ccccc2NC(c2cccc(F)c2)N1Cc1ccco1 (centres undefined)	CYP2C19 inh 91.8, CYP2C9 inh 95.6
COC(=O)C1C(=O)c2c([nH]c(C(=O)OC3CCCCC3)c2C)CC1C (centres undefined)	none
CCOC(=O)Nc1cccc(Nc2ccccc2)c1	CYP2C19 inh 79, CYP2C9 inh 75
CCOC(=O)C1CCCN(C(=O)c2ccc(CNc3c(N4CCC(C)CC4)c(=O)c3=O)cc2)C1 (centres undefined)	CYP2C9 inh 55.3
O=c1oc2cc(Cl)ccc2n1CSc1nc2ccccc2s1	CYP2C19 inh 74, PostGolgi ctrl 32, CYP2C9 inh 67
OCC1CCCN1C(=S)Nc1ccccc1 (centres undefined)	none
Cc1cc(NCc2ccccn2)nc2ccccc12	CYP2C19 inh 56, CYP2C9 act 3
CNc1nc(CCN2C(=O)c3ccccc3C2=O)cs1	CYP2C19 inh 82
O=S(=O)(Nc1ccc(Cc2ccncc2)cc1)c1ccc(Br)s1	CYP2C19 inh 72, CYP2C9 inh 100
COc1ccc(CNC(=O)C(c2ccncc2)N(C(=O)Cc2cccs2)c2ccccc2C)cc1 (centres undefined)	CYP2C19 inh 54
CS(=O)(=O)N1CCN(c2ccc(NC(=O)c3ccc(Br)o3)cc2)CC1	none
CCCCn1nnc(NC(=O)CCC)n1	none
Clc1ccc(COc2ccccc2CNCc2cccnc2)cc1	CYP2C19 inh 97, CYP2C9 inh 95
COc1cc(C2c3c(oc4cc(C)c(C)cc4c3=O)C(=O)N2c2cc(C)ccn2)ccc1O (centres undefined)	none
